Out of some 310,000 compounds screened, about 14,000 (4.5%) showed an effect of 50% or more. The effect is printed as a negative number. The list comes from a sample in which strong results are over-represented; it also holds similar structures and randomly drawn compounds.
Molecular target: human ether-à-go-go-related gene (hERG) potassium channel (human, UniProt Q12809)
Test: primary screen, population patch clamp on CHO cells stably expressing hERG; higher = less effect of the substance
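Further: peak tail current of the secondary pulse compared with the same well before compound.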

Chain of human ether-à-go-go-related gene (hERG) potassium channel (Q12809 whole entry, looked up): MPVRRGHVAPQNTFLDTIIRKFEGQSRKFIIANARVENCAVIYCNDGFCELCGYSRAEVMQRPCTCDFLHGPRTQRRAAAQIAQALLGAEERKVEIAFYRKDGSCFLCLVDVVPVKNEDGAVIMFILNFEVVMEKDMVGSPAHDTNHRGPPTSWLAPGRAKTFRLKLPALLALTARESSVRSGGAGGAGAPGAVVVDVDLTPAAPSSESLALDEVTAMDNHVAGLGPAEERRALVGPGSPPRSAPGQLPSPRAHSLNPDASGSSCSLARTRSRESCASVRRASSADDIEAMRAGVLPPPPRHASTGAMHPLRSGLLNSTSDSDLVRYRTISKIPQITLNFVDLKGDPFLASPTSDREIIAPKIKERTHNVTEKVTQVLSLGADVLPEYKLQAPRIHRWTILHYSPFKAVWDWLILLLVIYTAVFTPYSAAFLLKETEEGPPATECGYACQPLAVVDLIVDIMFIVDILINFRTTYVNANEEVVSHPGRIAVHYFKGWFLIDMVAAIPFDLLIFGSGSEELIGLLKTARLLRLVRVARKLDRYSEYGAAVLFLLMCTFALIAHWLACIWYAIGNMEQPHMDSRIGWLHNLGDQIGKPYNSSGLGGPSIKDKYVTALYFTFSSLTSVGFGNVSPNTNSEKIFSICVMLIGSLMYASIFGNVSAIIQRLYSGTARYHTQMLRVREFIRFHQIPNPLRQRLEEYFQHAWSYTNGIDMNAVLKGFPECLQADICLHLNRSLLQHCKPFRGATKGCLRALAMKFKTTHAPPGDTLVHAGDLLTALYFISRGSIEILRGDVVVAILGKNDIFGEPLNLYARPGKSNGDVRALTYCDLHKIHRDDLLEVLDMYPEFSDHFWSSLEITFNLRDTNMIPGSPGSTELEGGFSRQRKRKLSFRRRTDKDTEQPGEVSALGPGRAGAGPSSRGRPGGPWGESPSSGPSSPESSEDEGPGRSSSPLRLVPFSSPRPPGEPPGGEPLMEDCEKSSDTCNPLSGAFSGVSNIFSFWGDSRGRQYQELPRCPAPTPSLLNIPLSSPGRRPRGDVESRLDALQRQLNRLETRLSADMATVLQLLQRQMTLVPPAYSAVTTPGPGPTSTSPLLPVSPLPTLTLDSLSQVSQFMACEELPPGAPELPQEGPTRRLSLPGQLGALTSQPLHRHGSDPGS

Structure (SMILES)	hERG current change (%, negative = inhibition) at 10uM [%]
CN1CCC(OC(=O)c2cccc(F)c2)CC1.Cl	-0.186
CC1CCc2ccc(F)cc2N1S(=O)(=O)c1cccs1 (stereo not drawn)	2.36
Cc1oc(-c2cccs2)nc1CN1CCN(CC(C)C)C(CCO)C1 (stereo not drawn)	5.96
COc1ccc(/C=N/n2cncn2)cc1Cn1nc(C)c([N+](=O)[O-])c1C	-53.6
COc1ccc(N2CCN(CCNC(=O)CCN3C(=O)COc4ccccc43)CC2)cc1	-47
COc1cccc(N2CCN(C(=O)C3CCCN(c4ncnc5c4nc4n5CCCCC4)C3)CC2)c1 (stereo not drawn)	-81.7
C=CCNC(=O)c1cnn(-c2ccccc2)c1-c1ccccc1	10.4
COc1cccc(CNS(=O)(=O)c2c(C)nc3sccn3c2=O)c1	-13.6
Nc1ccc(C(=O)Oc2ccc([N+](=O)[O-])cc2)cc1	10.9
CC(C)(C)C(=O)CN1C(=O)NC2(CCCc3ccccc32)C1=O (stereo not drawn)	14
CCn1c(CNC(=O)c2ccco2)nnc1SCC(=O)Nc1cc(F)ccc1C	-0.0602
Cc1cc(CN2CCCC(C(=O)Nc3cccc(-n4cccn4)c3)C2)cc(C)c1O (stereo not drawn)	-42
CN(C(=O)COC(=O)c1ccc2c(=O)n3c(nc2c1)CCC3)C1CCS(=O)(=O)C1 (stereo not drawn)	10.5
O=C(C1CCN(S(=O)(=O)c2ccc(-n3cnnn3)cc2)CC1)N1CCN(c2ccccc2)CC1	-35.7
CCOC(=O)CC(=O)CSc1ccc2nnc(-c3ccc(F)cc3)n2n1	-23.4
N#C/C(=C\c1ccc(-c2ccccc2[N+](=O)[O-])o1)C(N)=O	24.6
Cc1ccc(S(=O)(=O)NCc2cccnc2)cc1C(=O)N1CCCC1	20.3
Cc1ccc(S(=O)(=O)N(C)C)cc1NC(=O)COC(=O)CSc1ccccc1	-21.3
O=C(Nc1ccccc1C(=O)N1CCCC1)c1cccc(S(=O)(=O)N2CCCCCC2)c1	-39.3
O=C(Cn1nc(-c2ccc(Cl)cc2)ccc1=O)NCCCN1CCN(Cc2ccccc2)CC1	-64.2
CCOc1ccc(CCNC(=O)c2cccc(S(=O)(=O)N3CC(C)OC(C)C3)c2)cc1OCC (stereo not drawn)	-27.3

Structure (SMILES)	hERG current change (%, negative = inhibition) at 10uM [%]
COC(=O)CNc1nc(Cl)nc(Nc2ccc(C)cc2)n1	18.3
Cc1ccc(S(=O)(=O)Nc2c(C)nn(C)c2C)cc1	-4.07
Cc1oc(C2CC2)cc1C(=O)O	-9.52
CCOC(=O)c1ccc(-n2c(CN3CCN(CC)CC3)nc3ccc([N+](=O)[O-])cc3c2=O)cc1	-55
CC1(C)CCC(=O)N2CC[C@H]3C[C@H](OC(=O)Nc4ccc5c(c4)OCO5)C[C@@H]1[C@H]32	-0.41
O=C(CSc1ccc2nnc(-c3ccccc3)n2n1)NCc1ccc2c(c1)OCO2	-80.3
Cl.O=C(c1ccco1)N1CCN(Cc2nnnn2CC2CCCO2)CC1 (stereo not drawn)	-3.16
Cc1ccc(NS(=O)(=O)c2cccc(C(=O)NCC3(N(C)C)CCCCC3)c2)cc1	-22.4
COc1cccc(OC)c1OCCOCCN1CCN(C)CC1	20.8
Cc1cc(Nc2ccccc2Cl)c2ccccc2n1	-64.2
COc1cccc(OCC(O)CNC(C)c2ccccc2)c1.Cl (stereo not drawn)	2.14
O=C(c1ccc(N2CCCS2(=O)=O)cc1)N1CCN(c2ccc(F)cc2)CC1	-28.9
COCC1CCN(Cc2cn[nH]c2-c2cc(OC)c(OC)c(OC)c2)CC1	-38.1
Clc1ccc(C(c2nnnn2C2CCCC2)N2CCSCC2)cc1 (stereo not drawn)	-24.4
CCc1cc2c(=O)c(-c3nc4ccccc4n3C)c(C)oc2c(CN2CCN(C)CC2)c1O	14.3
CCOc1ccc(C(=O)C[n+]2cccc3cc(C)ccc32)cc1.[Br-]	-47.9
Cc1ccc(S(=O)(=O)N(C)C)cc1NC(=O)CN1CCN(Cc2ccccc2)CC1.Cl	-24.8
O=C(Nc1cccc(S(=O)(=O)N2CCCCCC2)c1)C1CCN(C(=O)c2ccc(F)cc2)CC1	-88
CC(Nc1nc(-c2ccccc2F)nc2ccccc12)c1ccccc1 (stereo not drawn)	-3.87
CCCC(=O)N1CCN(c2nc3ccc(CC)cc3s2)CC1	-23.4
Cc1oc(-c2cccs2)nc1CN1CCC(CO)(CCOc2ccccc2)CC1	-67
